Source: PubChem BioAssay (NCATS)
Results filed as inconclusive are left out. Where a call stands in place of a potency, no number is given. Active and inactive are the calls of the source. Calls come from the whole dose curve; as a rule, active = well fitted curve in the direction sought with a large enough effect; inconclusive = small, poorly fitted or top-dose-only effect, or another doubt; inactive = no such curve, though single readings can be large; an effect the other way counts as inactive or inconclusive.

Target: Alpha-galactosidase (Coffea arabica) (UniProt Q42656)
Assay: Counterscreen for Glucocerebrosidase Inhibitors: qHTS Assay for Coffee Bean alpha-Galactosidase at pH 4.5 (AID 957)
Details: purified coffee bean alpha-galactosidase, fluorogenic substrate; series mostly up to 76.9 µM
Outline: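 Green coffee bean enzyme (2 nM final) was incubated with compounds (0.7 nM to 77 uM) and 4-methylumbelliferyl alpha-D-galactopyranoside (80 uM final) in 50 mM citric acid, 0.005% Tween-20, pH 4.5, 20 min at room temperature; AC50 from Hill fits.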

Chain of Alpha-galactosidase (Coffea arabica) (Q42656 whole entry, looked up): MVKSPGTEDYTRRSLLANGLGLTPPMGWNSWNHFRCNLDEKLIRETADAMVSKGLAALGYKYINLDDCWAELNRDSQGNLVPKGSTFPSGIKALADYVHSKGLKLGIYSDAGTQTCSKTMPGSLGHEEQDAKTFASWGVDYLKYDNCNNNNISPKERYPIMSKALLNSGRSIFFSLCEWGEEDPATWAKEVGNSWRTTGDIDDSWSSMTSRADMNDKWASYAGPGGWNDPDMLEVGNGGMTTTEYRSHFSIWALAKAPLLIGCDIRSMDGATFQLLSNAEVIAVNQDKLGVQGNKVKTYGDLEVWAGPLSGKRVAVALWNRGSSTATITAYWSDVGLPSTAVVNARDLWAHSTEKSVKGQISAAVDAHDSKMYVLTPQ

Row | SMILES | outcome
1 | CCN(c1nc(N)c(C(=O)N=C(N)N)nc1Cl)C(C)C | inactive
2 | COc1ccccc1N1CCN(CCCCNS(=O)(=O)c2cccc3c(N(C)C)cccc23)CC1 | inactive
3 | CC(C)(C)c1cc(/C=C(\C#N)C(N)=S)cc(C(C)(C)C)c1O | inactive
4 | c1cnc2c(c1)ccc1cccnc12 | inactive
5 | CCCCCCCC/C=C\CCCCCCCC(=O)NCCc1ccc(O)c(O)c1 | inactive
6 | NC(N)=NC(=O)c1nc(Cl)c(N2CCCCCC2)nc1N | inactive
7 | COC1=C(OC)C(=O)c2ccccc2C1=O | inactive

Target: Alpha-galactosidase (Coffea arabica) (UniProt Q42656)
Assay: Counterscreen for Glucocerebrosidase Inhibitors: qHTS Assay for Coffee Bean alpha-Galactosidase at pH 5.9 (AID 998)
Details: coffee bean alpha-galactosidase enzyme assay; series mostly up to 76.9 µM
Outline: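 Compounds were titrated from 0.7 nM to 77 uM against green coffee bean alpha-galactosidase (2 nM) using 80 uM fluorogenic 4-methylumbelliferyl substrate. After 20 min at room temperature, reactions were stopped at pH 10 and read by fluorescence.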

Row | SMILES | outcome
8 | CCN(c1nc(N)c(C(=O)N=C(N)N)nc1Cl)C(C)C | inactive
9 | COc1ccccc1N1CCN(CCCCNS(=O)(=O)c2cccc3c(N(C)C)cccc23)CC1 | inactive
10 | c1cnc2c(c1)ccc1cccnc12 | inactive
11 | CCCCCCCC/C=C\CCCCCCCC(=O)NCCc1ccc(O)c(O)c1 | inactive
12 | NC(N)=NC(=O)c1nc(Cl)c(N2CCCCCC2)nc1N | inactive

Tested on: not listed separately
Assay: Inducers of the Endoplasmic Reticulum Stress Response (ERSR) in human glioma: Validation (AID 504836)
Details: human glioma cells, ER stress response reporter; series mostly up to 38.3 µM
Outline: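 ERSR induction read as luciferase luminescence (Bright-Glo, 10 min at room temperature) in stably transfected human U87-MG glioma cells exposed to compounds for 16 h, using GRP78 as sensor.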

Row | SMILES | outcome
13 | CC(C)(C)c1ccc(/C=C/C(=O)Nc2ccc3c(c2)OCCO3)cc1 | inactive
14 | C=CCc1cccc(C=NNC(=O)CN2CCN(Cc3ccccc3)CC2)c1O | inactive
15 | O=C(c1ccc(Cl)cc1)N1CCN(c2ccc([N+](=O)[O-])c3ncccc23)CC1 | inactive
16 | CCN(c1nc(N)c(C(=O)N=C(N)N)nc1Cl)C(C)C | inactive
17 | Oc1ccc(/C=C/c2ccc(/C=C/c3ccc(O)cc3)c(Br)c2)cc1 | inactive
18 | COc1ccccc1N1CCN(CCCCNS(=O)(=O)c2cccc3c(N(C)C)cccc23)CC1 | inactive
19 | O=C1c2ccccc2C(=O)c2c(NCCc3ccc(O)cc3)ccc(NCCc3ccc(O)cc3)c21 | inactive
20 | CC#CCOC(=O)c1c(C)nc2sc3c(c2c1N)CCC(O)C3 (stereo unspecified) | inactive
21 | Cc1cc(NC2CCCCC2)nc(-n2nc(C)cc2C)n1 | inactive
22 | CSc1ccccc1N1CCN(CCCCCC(=O)NC2CCCc3ccccc32)CC1 (stereo unspecified) | inactive
23 | CC(C)(C)c1cc(/C=C(\C#N)C(N)=S)cc(C(C)(C)C)c1O | inactive
24 | O=C(CCCCCN1CCN(c2ccccc2-c2ccccc2)CC1)NC1CCCc2ccccc21 (stereo unspecified) | inactive
25 | c1cnc2c(c1)ccc1cccnc12 | inactive
26 | CCCCCCCC/C=C\CCCCCCCC(=O)NCCc1ccc(O)c(O)c1 | inactive
27 | NC(N)=NC(=O)c1nc(Cl)c(N2CCCCCC2)nc1N | inactive
28 | COC1=C(OC)C(=O)c2ccccc2C1=O | inactive
29 | COc1ccccc1N1CCN(CCN(C(=O)c2ccc(I)cc2)c2ccccn2)CC1 | inactive
30 | O=[N+]([O-])c1ccc2c(c1)S(=O)(=O)C=C2 | inactive

Target: Ubiquitin carboxyl-terminal hydrolase 1 (Homo sapiens) (UniProt O94782)
Assay: Inhibitors of USP1/UAF1: Pilot qHTS (AID 504865); note: nearly all actives have a fitted effect of over 35% in size; note: potency is the fitted concentration of half-maximal effect
Details: purified USP1/UAF1, Ub-rhodamine cleavage fluorescence; series mostly up to 114 µM
Outline: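 USP1/UAF1 complex at 1 nM preincubated 15 min at room temperature with compound, then Ub-Rho substrate added at 150 nM final. Fluorescence (480/540 nm) read kinetically in 50 mM HEPES pH 7.8, 0.5 mM EDTA, 1 mM TCEP, 0.1 mg/ml BSA, 0.01% Tween-20.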

Chain of Ubiquitin carboxyl-terminal hydrolase 1 (Homo sapiens) (O94782 whole entry, looked up): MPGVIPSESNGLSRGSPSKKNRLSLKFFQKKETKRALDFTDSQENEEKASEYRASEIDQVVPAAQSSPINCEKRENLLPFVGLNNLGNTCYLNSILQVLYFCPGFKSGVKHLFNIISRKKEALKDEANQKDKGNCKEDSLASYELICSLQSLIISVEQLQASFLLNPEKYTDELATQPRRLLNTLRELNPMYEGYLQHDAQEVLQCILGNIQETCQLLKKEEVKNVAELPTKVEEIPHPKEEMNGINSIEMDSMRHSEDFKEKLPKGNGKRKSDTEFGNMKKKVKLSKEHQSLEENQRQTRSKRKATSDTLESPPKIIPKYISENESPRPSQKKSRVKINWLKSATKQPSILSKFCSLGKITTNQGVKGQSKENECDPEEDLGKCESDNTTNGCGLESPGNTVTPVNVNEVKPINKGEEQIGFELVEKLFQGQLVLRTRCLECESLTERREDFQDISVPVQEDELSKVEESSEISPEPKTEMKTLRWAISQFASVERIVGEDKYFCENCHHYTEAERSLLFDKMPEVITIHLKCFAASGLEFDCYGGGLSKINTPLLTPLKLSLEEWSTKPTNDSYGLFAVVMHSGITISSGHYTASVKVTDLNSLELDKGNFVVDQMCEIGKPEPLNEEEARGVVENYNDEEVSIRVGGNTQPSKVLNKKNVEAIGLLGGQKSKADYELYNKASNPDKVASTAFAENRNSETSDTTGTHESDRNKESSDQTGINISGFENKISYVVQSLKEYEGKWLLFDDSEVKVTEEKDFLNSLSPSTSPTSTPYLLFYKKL

Row | SMILES | Potency
31 | CN1C[C@@H](C(=O)N[C@@]2(C)O[C@]3(O)C4CCCN4C(=O)[C@@H](Cc4ccccc4)N3C2=O)C=C2c3cccc4[nH]cc(c34)C[C@@H]21 (stereo partly specified) | 50.1 µM (active)
32 | C[C@]12CC[C@@H]3c4ccc(O)cc4C[C@@H](CCCCCCCCCS(=O)CCCC(F)(F)C(F)(F)F)C3[C@@H]1CC[C@@H]2O (stereo partly specified) | inactive
33 | COc1ccc2c(c1)CCC1[C@@H]2CCC2(C)[C@@H](NCCCCCCN3C(=O)C=CC3=O)CC[C@@H]12 (stereo partly specified) | inactive
34 | NCCCCC(NC(CCc1ccccc1)C(=O)O)C(=O)N1CCCC1C(=O)O (stereo unspecified) | inactive
35 | CC(C)n1c(/C=C\[C@@H](O)C[C@@H](O)CC(=O)O)c(-c2ccc(F)cc2)c2ccccc21 | inactive
36 | Cc1cc2nc3c(=O)[nH]c(=O)nc-3n(C[C@H](O)[C@H](O)[C@H](O)COP(=O)(O)OP(=O)(O)OC[C@H]3O[C@@H](n4cnc5c(N)ncnc54)[C@H](O)[C@@H]3O)c2cc1C | 50.1 µM (active)
37 | CC(=O)OC1C([N+]2(C)CCCCC2)C[C@H]2C3CC[C@H]4C[C@H](OC(C)=O)C([N+]5(C)CCCCC5)CC4(C)C3CCC12C (stereo partly specified) | inactive
38 | CC(=O)N1CCN(c2ccc(OC[C@@H]3CO[C@@](Cn4ccnc4)(c4ccc(Cl)cc4Cl)O3)cc2)CC1 | inactive
39 | CN1[C@@H]2CC(OC(=O)[C@@H](CO)c3ccccc3)C[C@@H]1[C@H]1O[C@H]12 (stereo partly specified) | inactive
40 | CN[C@@H](CC(C)C)C(=O)N[C@@H]1C(=O)N[C@H](CC(N)=O)C(=O)N[C@@H]2C(=O)N[C@H]3C(=O)N[C@H](C(=O)N[C@H](C(=O)O)c4cc(O)cc(O)c4-c4cc3ccc4O)[C@H](O)c3ccc(c(Cl)c3)Oc3cc2cc(c3O[C@H]2O[C@@H](CO)[C@@H](O)[C@@H](O)[C@@H]2O[C@@H]2C[C@](C)(N)[C@H](O)[C@H](C)O2)Oc2ccc(cc2Cl)[C@@H]1O | inactive
41 | CC[C@@H]1CN2CCc3cc(OC)c(OC)cc3[C@H]2C[C@@H]1C[C@H]1NCCc2cc(OC)c(OC)cc21 | inactive
42 | C[N+]12CCC(CC1)[C@@H](OC(=O)C(O)(c1ccccc1)c1ccccc1)C2 | inactive
43 | NCC1O[C@@H](O[C@H]2C(O)C(O[C@@H]3C(O[C@H]4OC(CO)C(O)C(O)C4N)C(N)CC(N)[C@H]3O)O[C@@H]2CO)C(N)C(O)C1O (stereo partly specified) | inactive
44 | CC1COC2=C1C(=O)C(=O)c1c2ccc2c1CCCC2(C)C (stereo unspecified) | 79.4 µM (active)
45 | C[C@]12CCC3C(CC[C@]4(O)C[C@@H](O)CC[C@]34C=O)[C@@]1(O)CC[C@@H]2C1=CC(=O)OC1 (stereo partly specified) | inactive
46 | CNC(C)C1CC[C@H](N)[C@@H](OC2C(N)C[C@H](N)[C@@H](OC3OC[C@](C)(O)C(NC)[C@H]3O)C2O)O1 (stereo partly specified) | inactive
47 | CC[N+](C)(CC)CCC[n+]1c(-c2ccccc2)c2cc(N)ccc2c2ccc(N)cc21 | 7.94 µM (active)
48 | NC[C@@H]1O[C@H](OC2[C@@H](CO)O[C@@H](OC3[C@H](O)[C@H](N)C[C@H](N)[C@H]3OC3O[C@H](CO)[C@@H](O)[C@H](O)[C@@H]3N)[C@H]2O)C(N)[C@H](O)[C@@H]1O (stereo partly specified) | inactive
49 | CC[C@@H]1CN2CCc3cc(OC)c(OC)cc3[C@@H]2C[C@@H]1C[C@H]1NCCc2cc(OC)c(OC)cc21 | inactive
50 | O=C(NC(=O)c1c(F)cccc1F)Nc1ccc(Cl)cc1 | inactive
51 | CC(=O)O[C@H]1C[C@H]2CC[C@@H]3[C@H]4C[C@@H]([N+]5(C)CCCCC5)[C@@H](OC(C)=O)[C@]4(C)CC[C@@H]3[C@@]2(C)C[C@@H]1[N+]1(C)CCCCC1 | inactive
